# Unmarked numbers belong to inactive results.
# Compound: C#CCNC(=O)CCSSCCC(=O)NCCc1ccc(C=O)c(C=O)c1
# Assay: lysine labeling ratio R10:1 (500 µM / 50 µM probe), SILAC-ABPP in living cells; higher = lower intrinsic lysine reactivity toward the probe, active = 2 or less
# Conditions: HeLa; probe concentrations 500 vs 50 µM
# Summary of the method: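 In PBS at room temperature, living HeLa cells grown with SILAC light or heavy labels were treated with 50 µM or 500 µM of an alkyne-tagged, disulfide-linked lysine probe, with label swaps in both directions. Analysis was by LC-MS/MS on a TIMS-TOF Pro after click to biotin-azide, neutravidin capture and DTT release. For each lysine, R is the median across forward and reverse replicates of the filtered median high-probe/low-probe MS1 peptide ratio, capped at 20.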
# Sequence of UniProt P04075 (P04075 whole entry): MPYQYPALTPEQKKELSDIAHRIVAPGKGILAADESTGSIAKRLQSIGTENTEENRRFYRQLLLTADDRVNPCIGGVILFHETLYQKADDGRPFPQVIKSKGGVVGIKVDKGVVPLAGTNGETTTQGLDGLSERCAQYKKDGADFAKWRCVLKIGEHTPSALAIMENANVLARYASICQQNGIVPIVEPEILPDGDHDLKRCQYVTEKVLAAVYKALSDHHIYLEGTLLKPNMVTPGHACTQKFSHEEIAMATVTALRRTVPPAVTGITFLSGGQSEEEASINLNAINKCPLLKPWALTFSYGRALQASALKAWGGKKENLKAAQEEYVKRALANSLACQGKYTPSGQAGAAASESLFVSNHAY
# Sequence of UniProt Q15149 (Q15149 whole entry): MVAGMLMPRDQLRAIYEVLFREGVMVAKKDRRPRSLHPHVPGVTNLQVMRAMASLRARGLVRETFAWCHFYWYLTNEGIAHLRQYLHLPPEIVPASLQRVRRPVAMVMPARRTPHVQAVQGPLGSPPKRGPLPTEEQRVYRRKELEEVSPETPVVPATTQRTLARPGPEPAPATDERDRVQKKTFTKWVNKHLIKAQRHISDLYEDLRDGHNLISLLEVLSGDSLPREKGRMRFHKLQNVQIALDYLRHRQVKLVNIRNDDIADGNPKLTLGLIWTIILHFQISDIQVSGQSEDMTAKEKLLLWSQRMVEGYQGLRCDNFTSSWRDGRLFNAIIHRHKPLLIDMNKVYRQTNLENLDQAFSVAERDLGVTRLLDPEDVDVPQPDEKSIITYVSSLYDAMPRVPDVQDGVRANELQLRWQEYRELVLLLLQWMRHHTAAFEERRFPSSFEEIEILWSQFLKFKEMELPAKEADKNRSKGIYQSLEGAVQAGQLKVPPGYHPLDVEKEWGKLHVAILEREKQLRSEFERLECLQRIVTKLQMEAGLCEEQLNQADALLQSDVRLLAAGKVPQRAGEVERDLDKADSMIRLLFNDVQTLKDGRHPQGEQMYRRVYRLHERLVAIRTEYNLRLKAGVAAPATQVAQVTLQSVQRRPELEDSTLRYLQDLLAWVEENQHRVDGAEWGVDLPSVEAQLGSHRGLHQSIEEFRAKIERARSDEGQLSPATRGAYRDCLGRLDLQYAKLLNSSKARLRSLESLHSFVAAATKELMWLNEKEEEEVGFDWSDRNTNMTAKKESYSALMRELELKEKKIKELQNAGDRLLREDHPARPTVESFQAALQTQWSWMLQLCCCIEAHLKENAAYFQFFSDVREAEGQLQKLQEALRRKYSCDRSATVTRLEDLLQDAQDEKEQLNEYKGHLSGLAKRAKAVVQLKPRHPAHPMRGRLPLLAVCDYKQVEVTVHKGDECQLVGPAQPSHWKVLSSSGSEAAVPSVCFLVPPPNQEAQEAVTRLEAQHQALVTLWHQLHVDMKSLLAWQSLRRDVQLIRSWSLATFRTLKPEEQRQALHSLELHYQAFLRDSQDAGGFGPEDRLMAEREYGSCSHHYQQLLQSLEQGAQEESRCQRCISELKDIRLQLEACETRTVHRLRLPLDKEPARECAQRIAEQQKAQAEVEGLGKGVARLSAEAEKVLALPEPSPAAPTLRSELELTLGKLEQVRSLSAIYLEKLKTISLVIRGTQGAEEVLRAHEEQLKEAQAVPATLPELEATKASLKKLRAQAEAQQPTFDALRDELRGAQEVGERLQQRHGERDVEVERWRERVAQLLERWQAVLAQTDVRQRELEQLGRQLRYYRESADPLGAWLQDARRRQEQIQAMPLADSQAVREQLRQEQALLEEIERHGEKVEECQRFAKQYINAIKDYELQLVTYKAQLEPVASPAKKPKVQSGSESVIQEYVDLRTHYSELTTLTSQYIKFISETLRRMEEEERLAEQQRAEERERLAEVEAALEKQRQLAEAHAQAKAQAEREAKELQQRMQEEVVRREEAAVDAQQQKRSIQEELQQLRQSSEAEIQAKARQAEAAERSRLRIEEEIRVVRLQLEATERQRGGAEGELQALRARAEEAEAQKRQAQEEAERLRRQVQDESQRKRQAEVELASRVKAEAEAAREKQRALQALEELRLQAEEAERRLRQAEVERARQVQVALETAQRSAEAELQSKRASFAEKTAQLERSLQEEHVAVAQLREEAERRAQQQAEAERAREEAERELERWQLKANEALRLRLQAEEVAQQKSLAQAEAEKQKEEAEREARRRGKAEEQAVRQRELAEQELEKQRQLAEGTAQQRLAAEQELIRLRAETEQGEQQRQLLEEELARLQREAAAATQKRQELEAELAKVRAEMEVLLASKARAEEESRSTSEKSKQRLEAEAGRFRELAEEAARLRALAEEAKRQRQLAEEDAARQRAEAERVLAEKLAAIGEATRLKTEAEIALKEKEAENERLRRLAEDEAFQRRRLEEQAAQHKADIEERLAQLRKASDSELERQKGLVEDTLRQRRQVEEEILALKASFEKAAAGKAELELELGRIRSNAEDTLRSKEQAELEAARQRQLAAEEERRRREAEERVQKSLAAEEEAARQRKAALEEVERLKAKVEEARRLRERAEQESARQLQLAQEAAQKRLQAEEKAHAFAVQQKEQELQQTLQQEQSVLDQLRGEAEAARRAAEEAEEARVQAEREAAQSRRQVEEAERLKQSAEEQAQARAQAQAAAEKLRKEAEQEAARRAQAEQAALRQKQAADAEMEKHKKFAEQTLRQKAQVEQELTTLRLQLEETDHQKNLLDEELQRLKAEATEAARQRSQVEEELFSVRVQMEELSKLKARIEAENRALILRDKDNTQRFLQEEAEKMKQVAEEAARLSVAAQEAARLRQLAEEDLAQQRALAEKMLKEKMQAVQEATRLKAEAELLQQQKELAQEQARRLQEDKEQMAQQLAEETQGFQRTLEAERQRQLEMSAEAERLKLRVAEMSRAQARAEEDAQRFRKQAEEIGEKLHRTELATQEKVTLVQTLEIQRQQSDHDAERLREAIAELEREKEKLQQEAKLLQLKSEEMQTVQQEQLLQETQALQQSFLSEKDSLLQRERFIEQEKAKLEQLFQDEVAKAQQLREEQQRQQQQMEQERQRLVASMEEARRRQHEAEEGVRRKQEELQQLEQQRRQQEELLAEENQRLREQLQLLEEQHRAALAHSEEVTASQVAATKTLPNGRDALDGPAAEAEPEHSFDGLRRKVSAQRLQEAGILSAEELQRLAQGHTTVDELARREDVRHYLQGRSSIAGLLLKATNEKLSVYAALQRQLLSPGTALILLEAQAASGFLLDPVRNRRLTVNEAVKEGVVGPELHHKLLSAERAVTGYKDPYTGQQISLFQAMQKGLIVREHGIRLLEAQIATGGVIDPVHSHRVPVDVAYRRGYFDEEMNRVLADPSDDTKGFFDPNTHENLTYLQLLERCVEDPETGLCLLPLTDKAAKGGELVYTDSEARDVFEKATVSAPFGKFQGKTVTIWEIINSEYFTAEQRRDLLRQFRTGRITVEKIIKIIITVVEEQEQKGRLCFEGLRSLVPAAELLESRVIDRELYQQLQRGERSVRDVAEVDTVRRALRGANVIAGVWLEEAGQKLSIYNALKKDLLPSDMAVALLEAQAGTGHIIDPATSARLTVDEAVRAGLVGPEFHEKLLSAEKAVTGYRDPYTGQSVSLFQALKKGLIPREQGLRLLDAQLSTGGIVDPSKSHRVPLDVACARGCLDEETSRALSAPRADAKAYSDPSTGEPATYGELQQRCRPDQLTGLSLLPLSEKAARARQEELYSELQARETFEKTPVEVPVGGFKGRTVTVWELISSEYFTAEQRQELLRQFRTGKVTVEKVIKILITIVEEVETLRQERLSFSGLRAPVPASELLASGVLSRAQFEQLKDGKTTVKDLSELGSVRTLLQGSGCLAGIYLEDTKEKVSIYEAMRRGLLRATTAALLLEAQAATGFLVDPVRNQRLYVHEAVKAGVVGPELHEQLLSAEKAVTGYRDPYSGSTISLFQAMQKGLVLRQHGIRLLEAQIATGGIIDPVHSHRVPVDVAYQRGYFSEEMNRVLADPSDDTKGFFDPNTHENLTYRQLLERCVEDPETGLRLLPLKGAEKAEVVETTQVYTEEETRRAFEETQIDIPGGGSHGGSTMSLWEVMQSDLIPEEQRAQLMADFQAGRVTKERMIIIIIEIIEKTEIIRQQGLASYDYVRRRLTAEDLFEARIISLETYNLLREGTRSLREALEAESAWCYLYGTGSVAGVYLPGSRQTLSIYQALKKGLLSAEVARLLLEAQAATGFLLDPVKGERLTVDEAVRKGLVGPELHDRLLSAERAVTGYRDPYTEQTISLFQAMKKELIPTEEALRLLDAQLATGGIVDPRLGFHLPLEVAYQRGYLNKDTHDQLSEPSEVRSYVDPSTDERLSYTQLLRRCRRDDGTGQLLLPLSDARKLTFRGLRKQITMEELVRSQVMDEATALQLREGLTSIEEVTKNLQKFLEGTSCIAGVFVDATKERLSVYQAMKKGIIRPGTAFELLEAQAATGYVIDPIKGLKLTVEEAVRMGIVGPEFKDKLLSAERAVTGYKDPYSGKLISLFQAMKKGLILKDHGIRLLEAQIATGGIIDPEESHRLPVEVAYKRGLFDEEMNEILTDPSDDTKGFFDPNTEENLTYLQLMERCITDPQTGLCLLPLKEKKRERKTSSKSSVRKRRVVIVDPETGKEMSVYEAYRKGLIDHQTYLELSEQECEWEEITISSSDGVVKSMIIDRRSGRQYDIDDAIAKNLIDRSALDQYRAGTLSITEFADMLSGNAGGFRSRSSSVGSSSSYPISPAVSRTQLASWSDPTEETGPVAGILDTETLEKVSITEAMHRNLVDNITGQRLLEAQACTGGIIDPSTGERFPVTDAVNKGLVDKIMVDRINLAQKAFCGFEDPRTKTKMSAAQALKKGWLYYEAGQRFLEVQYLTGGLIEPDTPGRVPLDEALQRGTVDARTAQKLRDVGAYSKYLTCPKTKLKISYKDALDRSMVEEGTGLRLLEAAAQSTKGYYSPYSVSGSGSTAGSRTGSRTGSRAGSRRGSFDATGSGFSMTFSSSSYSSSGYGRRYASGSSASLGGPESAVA
row,Target,lysine labeling ratio R10:1
1,ANXA2 (lysine site: K281) (UniProt P07355),5.78
2,UniProt Q15149 (lysine site: K567),14.2
3,TFRC (lysine site: K585) (UniProt P02786),4.53
4,LRP8 (lysine site: K567) (UniProt Q14114),1.53 (active)
5,MYH9 (lysine site: K1669) (UniProt P35579),5.57
6,KIAA1549 (lysine site: K1195) (UniProt Q9HCM3),2.77
7,RPL5 (lysine site: K197) (UniProt P46777),1.37 (active)
8,ALDOA (lysine site: K330) (UniProt P04075),2.76
9,RPL4 (lysine site: K259) (UniProt P36578),1.88 (active)
10,UniProt Q9NYQ7 (lysine site: K2131),1.56 (active)
11,ANXA1 (lysine site: K185) (UniProt P04083),3.58
12,PDIA4 (lysine site: K637) (UniProt P13667),2.44
13,UniProt O94991 (lysine site: K280),1.34 (active)
14,IGF1R (lysine site: K47) (UniProt P08069),3.62
15,ALDOA (lysine site: K111) (UniProt P04075),4.71
16,NRP1 (lysine site: K504) (UniProt O14786),6.03
17,FASN (lysine site: K1704) (UniProt P49327),2.46
18,ATAD3B (lysine site: K135) (UniProt Q5T9A4),2.68

# — the supplement of paper PMC11001985
